Results filed as inconclusive are left out. Calls of active or inactive are those of the source.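 The calls were made as follows, unless noted: active = response below a set limit, under 55% cells CD8-positive and vesicle-bound, and CD8 cells' 90th-percentile brightness under 279; inactive = the rest.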

One may read the inhibition as the relative decrease from the control value, in per cent.

Assay [1] in a line: yeast TOR pathway RPL19A-GFP modulators, primary screen, cell-based, S. cerevisiae, multiplex flow cytometry (AID 1862; in the data active = percent of DMSO control GFP below about 86%;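 also: lower values mimic rapamycin by blocking the RPL19A rise seen in DMSO cells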). The note with it: S. cerevisiae RPL19A-GFP strain, flow cytometry fluorescence, 3 h; at 10 µM; stronger effect = lower value. For orientation: Flow cytometry measures light scatter and fluorescence of single cells or particles in a stream.
Assay [2] in a line: modulators of MEP2-GFP levels in yeast, primary screen, S. cerevisiae, multiplex flow cytometry (AID 1867;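 active = GFP response, as percent of the DMSO control, above the screen-wide mean plus 3 SD, about 139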;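 also: median GFP channel fluorescence of barcode-gated MEP2-GFP cells measured by flow cytometry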). The note with it: S. cerevisiae MEP2-GFP strain, 3 h, at 10 µM, stronger effect = higher value, 100% means same as DMSO wells.
The nature of assay [3]: modulators of CIT2-GFP expression in yeast, primary screen, S. cerevisiae, GFP fusion, multiplex flow cytometry (AID 1870;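 active = percent response above a set limit, the screen-wide mean plus 3 SD, cut at about 130% in these data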;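 also: barcoded CIT2-GFP strain pooled with four other GFP strains with rapamycin as positive control; median GFP fluorescence per well over plate mean of DMSO wells so 100% = DMSO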). The note with it: 3 h, at 10 µM, stronger effect = higher value.
The nature of assay [4]: modulators of LAP4-GFP expression in yeast, primary screen, S. cerevisiae, multiplex flow cytometry (AID 1873;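 active = GFP signal, as percent of the solvent control, above the screen mean plus 3 SD, about 149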). The note with it: 3 h, at 10 µM, stronger effect = higher value.
Assay [5] can be described thus: modulators of AGP1-GFP expression in yeast TOR pathway, primary screen, cell-based, multiplex flow cytometry, S. cerevisiae (AID 1887;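 active = GFP signal above the screen-wide mean plus 3 SD, that is over about 124.5% of the solvent control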;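 also: AGP1-GFP fusion strain of S. cerevisiae within a five-strain barcoded multiplex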). The note with it: 3 h, at 10 µM, stronger effect = higher value.
Assay [6] in a line: inhibitors of CD8+ T cell-vesicle binding, pilot screen, LFA-1/ICAM-1 modulator project, MLPCN validation set, flow cytometry (AID 2523).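 As to vesicle binding response: mean PE anti-B7-1 fluorescence of CD8+ cells relative to row control; 100% = QL9-loaded vesicles with DMSO vehicle in the same plate row.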 The note with it: 2C mouse CD8+ T cells, at 7 µM, stronger effect = lower value; double positive events: measured here: CD8+/vesicle+ event percentage.
The target of assay [7] is Integrin beta-1 (Homo sapiens) + Integrin alpha-4 (Homo sapiens) (UniProt P13612+P05556). The assay can be described thus: inhibition of HUTS-21 binding to VLA-4, pilot screen, VLA-4 allosteric modulator project, U937 cells, HUTS-21 mAb, flow cytometry, validation set (AID 2674;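 active = inhibition above 50%, about 3 SD of the validation set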;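 also: antibody binding induced by the VLA-4 ligand LDV present at three times its Kd; 0% = LDV ligand with antibody and no compound and 100% = antibody without LDV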). The note with it: HUTS-21 LIBS mAb binding, at 6.7 µM, stronger effect = higher value, binding induced by LDV ligand.
Chain of Integrin beta-1 (Homo sapiens) + Integrin alpha-4 (Homo sapiens) (P05556 whole entry, looked up): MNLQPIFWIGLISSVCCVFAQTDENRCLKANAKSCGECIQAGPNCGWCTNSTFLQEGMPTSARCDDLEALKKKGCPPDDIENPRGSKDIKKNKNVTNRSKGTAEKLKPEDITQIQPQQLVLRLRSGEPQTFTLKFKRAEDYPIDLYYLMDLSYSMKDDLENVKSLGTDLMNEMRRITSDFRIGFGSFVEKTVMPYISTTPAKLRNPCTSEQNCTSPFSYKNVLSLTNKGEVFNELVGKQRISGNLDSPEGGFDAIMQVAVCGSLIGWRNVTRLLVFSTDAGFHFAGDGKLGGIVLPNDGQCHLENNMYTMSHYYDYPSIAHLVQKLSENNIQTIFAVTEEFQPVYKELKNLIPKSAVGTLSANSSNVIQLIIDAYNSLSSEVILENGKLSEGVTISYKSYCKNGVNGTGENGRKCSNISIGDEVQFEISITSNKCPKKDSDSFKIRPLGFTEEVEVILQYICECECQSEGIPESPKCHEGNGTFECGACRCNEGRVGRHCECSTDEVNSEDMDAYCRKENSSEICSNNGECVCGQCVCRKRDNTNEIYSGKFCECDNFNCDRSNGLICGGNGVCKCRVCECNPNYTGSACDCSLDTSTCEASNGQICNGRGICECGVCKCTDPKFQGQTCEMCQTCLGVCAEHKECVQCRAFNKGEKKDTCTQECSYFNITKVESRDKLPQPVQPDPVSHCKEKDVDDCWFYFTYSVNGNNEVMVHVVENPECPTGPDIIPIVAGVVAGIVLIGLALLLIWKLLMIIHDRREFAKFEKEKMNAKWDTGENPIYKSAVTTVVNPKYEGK
Chain of Integrin beta-1 (Homo sapiens) + Integrin alpha-4 (Homo sapiens) (P13612 whole entry, looked up): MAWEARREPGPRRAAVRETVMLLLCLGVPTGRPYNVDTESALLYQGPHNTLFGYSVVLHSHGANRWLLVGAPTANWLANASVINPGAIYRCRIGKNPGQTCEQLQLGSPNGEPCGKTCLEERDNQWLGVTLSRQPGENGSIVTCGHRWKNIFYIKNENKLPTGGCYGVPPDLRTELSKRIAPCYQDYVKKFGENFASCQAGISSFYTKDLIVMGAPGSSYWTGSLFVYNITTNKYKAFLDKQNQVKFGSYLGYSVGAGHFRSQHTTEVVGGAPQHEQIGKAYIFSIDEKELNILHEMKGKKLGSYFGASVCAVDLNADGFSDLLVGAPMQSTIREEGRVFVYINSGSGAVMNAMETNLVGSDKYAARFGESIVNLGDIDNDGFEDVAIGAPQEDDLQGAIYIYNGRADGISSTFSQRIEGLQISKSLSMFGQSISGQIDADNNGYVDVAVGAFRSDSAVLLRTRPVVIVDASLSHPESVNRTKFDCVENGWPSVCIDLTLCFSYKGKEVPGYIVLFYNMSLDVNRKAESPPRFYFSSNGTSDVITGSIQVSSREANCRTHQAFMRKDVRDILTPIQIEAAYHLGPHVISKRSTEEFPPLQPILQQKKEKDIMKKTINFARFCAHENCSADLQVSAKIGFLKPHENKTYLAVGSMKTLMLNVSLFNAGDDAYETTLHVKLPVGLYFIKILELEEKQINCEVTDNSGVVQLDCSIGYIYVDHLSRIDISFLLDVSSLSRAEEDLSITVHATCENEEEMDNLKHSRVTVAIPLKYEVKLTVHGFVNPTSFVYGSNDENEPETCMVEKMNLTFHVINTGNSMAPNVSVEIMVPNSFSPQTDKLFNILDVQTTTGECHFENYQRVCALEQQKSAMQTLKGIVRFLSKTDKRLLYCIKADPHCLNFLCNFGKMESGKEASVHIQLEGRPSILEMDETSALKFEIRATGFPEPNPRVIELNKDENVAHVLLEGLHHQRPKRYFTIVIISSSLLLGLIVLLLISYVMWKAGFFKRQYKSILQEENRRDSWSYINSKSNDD

A short description of assay [8]: superoxide lowering in aged yeast cells, pilot screen, validation compound set (AID 2706;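 active = superoxide response below 65% of plate, a cut near 3 SD across the whole screen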;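 also: yeast exposed to compound for one week at 30 degrees C before staining; 100% = mean of all compound wells on the same plate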). The note with it: S. cerevisiae aging, superoxide DHE fluorescence; at 10 µM; stronger effect = lower value.
Assay [9] deals with Beta-adrenergic receptor kinase 1 (Homo sapiens) (UniProt P25098). In words: GRK2 binders displacing RNA aptamer, biochemical, validation, human GRK2, bead flow cytometry (AID 488806;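 active = aptamer binding inhibition above 30%, about 3 SD of noise from non-fluorescent compounds; inactive = inhibition at or below 30%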). The note with it: bead-bound GRK2, FAM-aptamer displacement, at 10 µM, stronger effect = higher value.
Chain of Beta-adrenergic receptor kinase 1 (Homo sapiens) (P25098 whole entry, looked up): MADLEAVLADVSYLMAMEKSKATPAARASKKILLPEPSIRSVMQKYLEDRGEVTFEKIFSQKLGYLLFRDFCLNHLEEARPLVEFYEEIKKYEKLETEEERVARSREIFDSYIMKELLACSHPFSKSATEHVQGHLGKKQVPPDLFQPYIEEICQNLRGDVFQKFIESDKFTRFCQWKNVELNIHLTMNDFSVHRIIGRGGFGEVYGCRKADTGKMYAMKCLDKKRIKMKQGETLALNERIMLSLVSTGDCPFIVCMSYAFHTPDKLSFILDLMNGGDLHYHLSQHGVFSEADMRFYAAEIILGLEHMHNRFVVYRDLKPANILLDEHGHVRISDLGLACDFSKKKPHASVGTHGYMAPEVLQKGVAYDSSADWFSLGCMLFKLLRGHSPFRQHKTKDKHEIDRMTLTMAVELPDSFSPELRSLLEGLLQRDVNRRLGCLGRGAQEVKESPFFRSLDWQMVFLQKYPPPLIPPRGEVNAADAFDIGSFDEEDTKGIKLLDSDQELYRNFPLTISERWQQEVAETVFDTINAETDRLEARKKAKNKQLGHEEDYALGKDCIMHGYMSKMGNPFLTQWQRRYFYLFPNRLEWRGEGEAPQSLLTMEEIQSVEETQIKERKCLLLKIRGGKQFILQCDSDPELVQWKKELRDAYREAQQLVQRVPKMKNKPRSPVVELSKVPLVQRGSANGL
For assay [10], the target named is Beta-2 adrenergic receptor (Homo sapiens) (UniProt P07550). The assay can be described thus: beta2AR agonists driving receptor internalization, pilot screen, cell-based, FAP fluorogen, flow cytometry, validation set (AID 504459;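 active = percent response above 42, roughly 3 SD of non-fluorescent test compounds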;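 also: agonist-driven loss of surface beta2AR via internalization measured by FAP dye flow cytometry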). The note with it: Am2.2-beta2AR cells, FAP surface receptor flow cytometry; at 10 µM; stronger effect = higher value.
Chain of Beta-2 adrenergic receptor (Homo sapiens) (P07550 whole entry, looked up): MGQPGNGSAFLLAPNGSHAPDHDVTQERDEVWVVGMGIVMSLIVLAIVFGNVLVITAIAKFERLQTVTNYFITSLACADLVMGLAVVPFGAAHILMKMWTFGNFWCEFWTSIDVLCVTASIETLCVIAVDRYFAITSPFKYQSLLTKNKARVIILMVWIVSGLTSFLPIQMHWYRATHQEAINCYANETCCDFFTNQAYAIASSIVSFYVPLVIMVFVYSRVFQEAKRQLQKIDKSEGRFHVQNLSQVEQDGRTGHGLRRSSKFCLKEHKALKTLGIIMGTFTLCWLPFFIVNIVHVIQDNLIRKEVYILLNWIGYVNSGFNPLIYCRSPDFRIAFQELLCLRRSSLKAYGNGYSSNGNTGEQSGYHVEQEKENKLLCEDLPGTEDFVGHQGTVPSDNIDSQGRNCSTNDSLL
Assay [11] has as its target AP-2 complex subunit beta (Homo sapiens) (UniProt P63010). The assay can be described thus: inhibitors of arrestin peptide binding to AP2, pilot screen, biochemical, validation set, GST-AP2 beads, flow cytometry (AID 504541;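 active = inhibition above 54%, about 3 SD of non-fluorescent compounds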;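 also: AP2 carries R879A mutation and is captured from E. coli lysate; bead-bound FITC arrestin peptide fluorescence measuring arrestin peptide binding to AP2; 0% = DMSO wells and 100% = excess unlabeled arrestin peptide control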). The note with it: FITC arrestin peptide, at 10 µM, stronger effect = higher value, AP2 beta2 appendage fragment, R879A mutant.
Assay [12] is described as follows: yeast V-ATPase proton transport modulators, S. cerevisiae, pHLuorin, HTS validation (AID 504600; in the data active = response above about 15%;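 also: plate controls were DMSO for no effect and reference compound for full effect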). The note with it: S. cerevisiae pHLuorin cytosolic pH, at 10 µM, stronger effect = higher value.
Assay [13] relates to anti-desmoglein-3 scFv antibody binding to human DSG3. The assay can be described thus: inhibitors of anti-DSG3 scFv binding to DSG3, pilot screen, biochemical, validation compound set, bead-based, flow cytometry (AID 588368;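 active = binding below the plate cutoff, the plate median minus 3 SD, with a reading above zero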;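 also: signal is the median channel fluorescence of bead-bound GFP antibody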). The note with it: Protein G beads, DSG3-Fc, scFv-GFP binding, at 10 µM, stronger effect = lower value.
A short description of assay [14]: inhibitors of fungal efflux pumps CDR1, CDR2, MDR1, pilot screen, validation compound set, multiplex, phenotypic (AID 588506;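 active = efflux inhibition above 0.42, the validation set average plus 4 SD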;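 also: Nile Red retained in cells so higher fluorescence means more efflux inhibition; 0 = negative control wells and 1 = enniatin B 25 µM full block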). The note with it: S. cerevisiae pump-expressing triplex, Nile Red efflux flow cytometry; at 10 µM; stronger effect = higher value; the pumps come from Candida albicans.
In assay [15] the target is ATP-binding cassette sub-family B member 6 (Homo sapiens) (UniProt Q9NP58). In words: ABCB6 transporter inhibitors, pilot screen, K562-ABCB6 cells, flow cytometry, validation set (AID 588550;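 active = inhibition above the screen-wide mean plus 3 SD, about 51%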;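 also: 0% = DMSO wells and 100% = benzethonium chloride 70 µM positive control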). The note with it: K562-ABCB6 porphyrin accumulation, 1 h, at 10 µM, stronger effect = higher value.
Chain of ATP-binding cassette sub-family B member 6 (Homo sapiens) (Q9NP58 whole entry, looked up): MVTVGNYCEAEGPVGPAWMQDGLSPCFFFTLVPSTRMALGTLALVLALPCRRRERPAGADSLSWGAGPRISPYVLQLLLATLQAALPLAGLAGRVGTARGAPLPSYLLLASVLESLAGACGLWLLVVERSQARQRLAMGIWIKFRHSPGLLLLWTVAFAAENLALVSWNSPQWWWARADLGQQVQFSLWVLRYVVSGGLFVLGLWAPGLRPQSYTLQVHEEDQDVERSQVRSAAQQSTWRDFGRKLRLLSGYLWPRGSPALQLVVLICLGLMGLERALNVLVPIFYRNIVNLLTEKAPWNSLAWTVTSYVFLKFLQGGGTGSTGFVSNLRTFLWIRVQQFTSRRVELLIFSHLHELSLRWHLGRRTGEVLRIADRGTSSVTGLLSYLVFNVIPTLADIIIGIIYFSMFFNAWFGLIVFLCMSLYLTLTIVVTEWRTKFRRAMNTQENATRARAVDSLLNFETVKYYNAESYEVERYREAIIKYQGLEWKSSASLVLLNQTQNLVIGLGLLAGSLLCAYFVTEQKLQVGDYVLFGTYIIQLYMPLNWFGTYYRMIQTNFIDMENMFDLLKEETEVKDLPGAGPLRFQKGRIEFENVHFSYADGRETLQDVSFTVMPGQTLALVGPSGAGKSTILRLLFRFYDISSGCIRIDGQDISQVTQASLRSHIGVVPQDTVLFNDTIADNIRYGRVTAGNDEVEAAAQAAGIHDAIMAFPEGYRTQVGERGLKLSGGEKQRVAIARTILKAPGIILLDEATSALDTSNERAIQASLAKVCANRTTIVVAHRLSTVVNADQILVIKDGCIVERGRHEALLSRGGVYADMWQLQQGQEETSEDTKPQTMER
The nature of assay [16]: promoters of myeloid differentiation in arrested cells, primary screen, cell-based, GFP/MAC1 double positive, flow cytometry, validation set (AID 588685;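 active = differentiation response of at least 50%, scaled between solvent and reference control, from cells with both markers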;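 also: compound exposure lasts four days before antibody staining and flow analysis; 0% = DMSO wells and 100% = 5 µM fulvestrant positive control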). The note with it: ER-HoxA9 marrow cells, stronger effect = higher value, normalized: vehicle 0, fulvestrant 100.

Chain of AP-2 complex subunit beta (Homo sapiens) (P63010 whole entry, looked up, the tested form may be a part, one chain of several): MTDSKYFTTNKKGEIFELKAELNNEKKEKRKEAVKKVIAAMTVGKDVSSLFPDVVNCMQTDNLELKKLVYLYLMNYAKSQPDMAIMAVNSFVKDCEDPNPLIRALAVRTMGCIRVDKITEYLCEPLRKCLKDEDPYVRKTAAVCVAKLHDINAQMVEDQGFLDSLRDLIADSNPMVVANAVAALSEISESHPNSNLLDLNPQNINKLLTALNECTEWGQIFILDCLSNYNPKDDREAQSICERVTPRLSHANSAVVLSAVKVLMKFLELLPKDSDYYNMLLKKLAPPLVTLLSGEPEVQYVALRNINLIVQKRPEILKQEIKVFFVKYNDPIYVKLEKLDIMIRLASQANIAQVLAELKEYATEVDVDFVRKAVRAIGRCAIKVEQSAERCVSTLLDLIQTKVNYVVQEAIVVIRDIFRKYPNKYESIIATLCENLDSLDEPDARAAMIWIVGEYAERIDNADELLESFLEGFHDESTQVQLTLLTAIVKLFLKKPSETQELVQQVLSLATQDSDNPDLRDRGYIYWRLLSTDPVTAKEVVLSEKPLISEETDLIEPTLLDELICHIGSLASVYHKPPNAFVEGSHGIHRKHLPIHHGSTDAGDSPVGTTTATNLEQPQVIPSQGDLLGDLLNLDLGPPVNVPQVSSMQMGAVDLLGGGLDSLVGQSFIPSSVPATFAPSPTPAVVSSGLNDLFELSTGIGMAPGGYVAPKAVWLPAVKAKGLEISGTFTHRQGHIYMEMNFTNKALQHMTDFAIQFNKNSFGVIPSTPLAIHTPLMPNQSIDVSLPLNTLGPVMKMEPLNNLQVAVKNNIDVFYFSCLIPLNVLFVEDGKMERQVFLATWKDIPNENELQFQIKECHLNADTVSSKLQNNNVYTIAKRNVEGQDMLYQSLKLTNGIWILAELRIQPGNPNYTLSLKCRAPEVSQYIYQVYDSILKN

On to `Cc1nc(NCc2ccco2)c(C#N)c2c1COC(C)(C)C2`, for which the percent of DMSO control GFP in [1] is 102% (inactive). Also, the figures for the GFP response vs DMSO in assay [2] and in assay [4] were 98.7% (inactive) and 102% (inactive), respectively. In addition, in [3], the percent response of DMSO control was 96.5% (inactive). Also, in [5], the GFP response, % of DMSO was 92.4% (inactive). In assay [6], this compound yielded a double positive events of 57.7%. The vesicle binding response in [6] was 99.2% (inactive). Also, the values for the inhibition in assay [7], in assay [11] and in assay [15] were -9.13% (inactive), -2% (inactive) and 15% (inactive), respectively. For the same compound, in assay [8], the superoxide response (% of plate) is 123% (inactive). Also, in [9], the aptamer binding inhibition is 4% (inactive). Moreover, the figures for the response in assay [10] and in [12] were 7.11% (inactive) and 12% (inactive), respectively. Moreover, the binding (% of control) in assay [13] was 98.8% (inactive). In assay [14], the efflux inhibition (fraction of control) is -0.31 (inactive). Moreover, in assay [16], the differentiation response was -1.65% (inactive).
On to `CCc1oc2ccccc2c1C(=O)c1cc(Br)c(O)c(Br)c1`, for which the percent of DMSO control GFP in assay [1] is 92.2% (inactive). Besides, the results for the GFP response vs DMSO in assay [2] and in assay [4] were 117% (inactive) and 78.1% (inactive), respectively. Also, the percent response of DMSO control in assay [3] was 106% (inactive). The GFP response, % of DMSO in assay [5] was 91% (inactive). The same compound yielded a double positive events in assay [6] of 65.3%. Also, the vesicle binding response in assay [6] was 165% (inactive). Besides, the inhibition in [7] was 7.43% (inactive); in assay [11] it was -0.81% (inactive); in [15], 12% (inactive). For the same compound, the superoxide response (% of plate) in assay [8] was 118% (inactive). Besides, the aptamer binding inhibition in [9] was 4% (inactive). The response in [10] was 2.6% (inactive); in assay [12], 15.2% (active). In addition, the binding (% of control) in assay [13] was 102% (inactive). In assay [14], the efflux inhibition (fraction of control) is 0.01 (inactive). The differentiation response in assay [16] is 9.83% (inactive).
Regarding `CC(C)[C@H]1CN(C)CCN1Cc1cn(C)nc1-c1cccc(Cl)c1`, in assay [1], the percent of DMSO control GFP is 105% (inactive). In addition, the GFP response vs DMSO in assay [2] is 104% (inactive); in [4], 90.1% (inactive). For the same compound, the percent response of DMSO control in [3] was 98.9% (inactive). Besides, the GFP response, % of DMSO in [5] was 102% (inactive). This compound also came in with a double positive events in assay [6] of 58.1%. In addition, in assay [6], the vesicle binding response was 48.9% (inactive). The values for the inhibition in [7], in [11] and in assay [15] were 3.7% (inactive), 19.9% (inactive) and 1% (inactive), respectively. Further, in assay [8], the superoxide response (% of plate) is 104% (inactive). Besides, in assay [9], the aptamer binding inhibition was -1% (inactive). Also, the values for the response in [10] and in assay [12] were -4.02% (inactive) and -0.96% (inactive), respectively. For the same compound, the binding (% of control) in assay [13] is 99.3% (inactive). The efflux inhibition (fraction of control) in assay [14] is 0.3 (inactive). Besides, the differentiation response in assay [16] is 3.18% (inactive).
For `CC1Cc2ccccc2N1NC(=O)c1ccc(Cl)c(S(N)(=O)=O)c1` (stereo not given), the percent of DMSO control GFP in assay [1] was 105% (inactive). In addition, the GFP response vs DMSO is 103% (inactive) in assay [2] and 106% (inactive) in assay [4]. For the same compound, the percent response of DMSO control in assay [3] is 105% (inactive). Further, in assay [5], the GFP response, % of DMSO is 114% (inactive). In addition, in [6], the double positive events was found to be 41.4%. Also, in assay [6], the vesicle binding response was 19.9% (active). For the same compound, the inhibition in assay [7] is 3.14% (inactive); in [11] it was 7.39% (inactive); in assay [15], 7% (inactive). Moreover, the superoxide response (% of plate) in assay [8] is 99.9% (inactive). The aptamer binding inhibition in assay [9] is 1% (inactive). Besides, the response in assay [10] was -28.6% (inactive); in assay [12], 2.79% (inactive). Besides, in assay [13], the binding (% of control) was 99.5% (inactive). Besides, in assay [14], the efflux inhibition (fraction of control) was 0.04 (inactive). Further, the differentiation response in assay [16] is 11.8% (inactive).
Consider `C[C@@H]1C[C@H]2[C@@H]3C[C@H](F)C4=CC(=O)C=C[C@]4(C)[C@@]3(F)[C@@H](O)C[C@]2(C)[C@@]1(O)C(=O)COC(=O)C(C)(C)C`, for which, in assay [1], the percent of DMSO control GFP was 101% (inactive). Also, the GFP response vs DMSO was 105% (inactive) in [2] and 98.7% (inactive) in assay [4]. The percent response of DMSO control in assay [3] is 99.3% (inactive). Also, the GFP response, % of DMSO in assay [5] was 99.2% (inactive). The compound also gave a double positive events in [6] of 58.5%. The vesicle binding response in assay [6] is 142% (inactive). Besides, the values for the inhibition in assay [7], in assay [11] and in assay [15] were 6.85% (inactive), 19.2% (inactive) and 4% (inactive), respectively. Also, the superoxide response (% of plate) in [8] is 104% (inactive). Further, in assay [9], the aptamer binding inhibition is 3% (inactive). Moreover, the response is -5.56% (inactive) in assay [10] and 0.5% (inactive) in assay [12]. The binding (% of control) in [13] is 100% (inactive). For the same compound, the efflux inhibition (fraction of control) in assay [14] is 0.14 (inactive). Moreover, the differentiation response in assay [16] is -4.16% (inactive).
